The record followed here is publication doi:10.1101/2024.03.05.583629.

The target of one test is pT7_6His-AlfaTag-HOXD13 (human, UniProt P35453 263-343). Description: PADIT-seq. The conditions noted are these: dsDNA, one strand shown.
The target of another test is pT7_6His-AlfaTag-ZIF268 (human, UniProt P18146 335-423). Description: PADIT-seq. The note with it: dsDNA, one strand shown.

Chain of pT7_6His-AlfaTag-HOXD13 (P35453 263-343): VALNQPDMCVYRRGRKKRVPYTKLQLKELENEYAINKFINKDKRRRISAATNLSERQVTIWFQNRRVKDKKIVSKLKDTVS

For the sequence “CTCGAGGATATCAAGATCTGGCCTCGGCATTTTAGACGGAACCTCTAGCTAGCCGACTCACTATAGGGATAATCGCCCTGAGCAAAGACC”, the binding signal with pT7_6His-AlfaTag-HOXD13 is -0.141 ± 0.116 log2FC. Regarding “CTCGAGGATATCAAGATCTGGCCTCGGCTGGCTAAAAGGAACCTCTAGCTAGCCGACTCACTATAGGGATAATCGCCCTGAGCAAAGACC”, the binding signal in the test with pT7_6His-AlfaTag-HOXD13 is -0.708 ± 0.106 log2FC; with pT7_6His-AlfaTag-ZIF268 it was 0.0373 ± 0.0882 log2FC. On the same counts, the results for “CTCGAGGATATCAAGATCTGGCCTCGGCCATTGGGCGGGAACCTCTAGCTAGCCGACTCACTATAGGGATAATCGCCCTGAGCAAAGACC” are -0.505 ± 0.104 log2FC and 0.139 ± 0.0899 log2FC. On the same counts, the results for “CTCGAGGATATCAAGATCTGGCCTCGGCTTTTTAGTGGGAACCTCTAGCTAGCCGACTCACTATAGGGATAATCGCCCTGAGCAAAGACC” are 1.59 ± 0.0858 log2FC and 0.00131 ± 0.0904 log2FC.

In the case of “CTCGAGGATATCAAGATCTGGCCTCGGCAGGATAAAAGGAACCTCTAGCTAGCCGACTCACTATAGGGATAATCGCCCTGAGCAAAGACC”, the binding signal is 0.374 ± 0.0721 log2FC with pT7_6His-AlfaTag-HOXD13 and 0.0545 ± 0.0675 log2FC in the test with pT7_6His-AlfaTag-ZIF268. The like results for “CTCGAGGATATCAAGATCTGGCCTCGGCCCCCTAAAAGGAACCTCTAGCTAGCCGACTCACTATAGGGATAATCGCCCTGAGCAAAGACC” were, in that order, 0.578 ± 0.0983 log2FC and 0.267 ± 0.0922 log2FC. On the same counts, the results for “CTCGAGGATATCAAGATCTGGCCTCGGCCTTTTACGGGGAACCTCTAGCTAGCCGACTCACTATAGGGATAATCGCCCTGAGCAAAGACC” are 3.14 ± 0.0784 log2FC and 0.0515 ± 0.0862 log2FC. On the same counts, the results for “CTCGAGGATATCAAGATCTGGCCTCGGCGCGTGGACTGGAACCTCTAGCTAGCCGACTCACTATAGGGATAATCGCCCTGAGCAAAGACC” are -0.334 ± 0.121 log2FC and 0.0272 ± 0.108 log2FC. As to “CTCGAGGATATCAAGATCTGGCCTCGGCGTTTTAGTGGGAACCTCTAGCTAGCCGACTCACTATAGGGATAATCGCCCTGAGCAAAGACC”, the binding signal was determined as 1.76 ± 0.0845 log2FC in the test with pT7_6His-AlfaTag-HOXD13 and 0.0814 ± 0.0894 log2FC with pT7_6His-AlfaTag-ZIF268. The like results for “CTCGAGGATATCAAGATCTGGCCTCGGCGCGTGGGTTGGAACCTCTAGCTAGCCGACTCACTATAGGGATAATCGCCCTGAGCAAAGACC” were, in that order, -1.06 ± 0.134 log2FC and 2.53 ± 0.0963 log2FC. On the same counts, the results for “CTCGAGGATATCAAGATCTGGCCTCGGCCTTTGGGCGGGAACCTCTAGCTAGCCGACTCACTATAGGGATAATCGCCCTGAGCAAAGACC” are -0.932 ± 0.115 log2FC and 0.262 ± 0.0913 log2FC. Turning to “CTCGAGGATATCAAGATCTGGCCTCGGCGTTTTAATCGGAACCTCTAGCTAGCCGACTCACTATAGGGATAATCGCCCTGAGCAAAGACC”, in the test with pT7_6His-AlfaTag-HOXD13, the binding signal worked out at 0.636 ± 0.0931 log2FC. The same measure, in the same setting: as for “CTCGAGGATATCAAGATCTGGCCTCGGCGTTTTAAGGGGAACCTCTAGCTAGCCGACTCACTATAGGGATAATCGCCCTGAGCAAAGACC”, the figure is 1.67 ± 0.0925 log2FC. Consider “CTCGAGGATATCAAGATCTGGCCTCGGCGCGATTGCGGGAACCTCTAGCTAGCCGACTCACTATAGGGATAATCGCCCTGAGCAAAGACC”, for which the binding signal was -0.695 ± 0.114 log2FC in the test with pT7_6His-AlfaTag-HOXD13 and 0.187 ± 0.0941 log2FC in the test with pT7_6His-AlfaTag-ZIF268. The like results for “CTCGAGGATATCAAGATCTGGCCTCGGCCTTTTAGGAGGAACCTCTAGCTAGCCGACTCACTATAGGGATAATCGCCCTGAGCAAAGACC” were, in that order, 1.3 ± 0.0799 log2FC and 0.0187 ± 0.0815 log2FC.

With “CTCGAGGATATCAAGATCTGGCCTCGGCCGCCCATCCGGAACCTCTAGCTAGCCGACTCACTATAGGGATAATCGCCCTGAGCAAAGACC”, the binding signal in the test with pT7_6His-AlfaTag-HOXD13 was -1.06 ± 0.122 log2FC; with pT7_6His-AlfaTag-ZIF268 it was 0.00306 ± 0.0965 log2FC. The sequence “CTCGAGGATATCAAGATCTGGCCTCGGCTTTTTATGAGGAACCTCTAGCTAGCCGACTCACTATAGGGATAATCGCCCTGAGCAAAGACC” yielded a binding signal in the test with pT7_6His-AlfaTag-HOXD13 of 3.46 ± 0.0792 log2FC. Consider “CTCGAGGATATCAAGATCTGGCCTCGGCTTTTTACCAGGAACCTCTAGCTAGCCGACTCACTATAGGGATAATCGCCCTGAGCAAAGACC”, for which the binding signal with pT7_6His-AlfaTag-HOXD13 worked out at 0.621 ± 0.101 log2FC; with pT7_6His-AlfaTag-ZIF268, 0.0254 ± 0.098 log2FC. The like results for “CTCGAGGATATCAAGATCTGGCCTCGGCGCGTGGCATGGAACCTCTAGCTAGCCGACTCACTATAGGGATAATCGCCCTGAGCAAAGACC” were, in that order, -1.09 ± 0.127 log2FC and 0.0324 ± 0.101 log2FC. On the same counts, the results for “CTCGAGGATATCAAGATCTGGCCTCGGCATTTTAATAGGAACCTCTAGCTAGCCGACTCACTATAGGGATAATCGCCCTGAGCAAAGACC” are 2.83 ± 0.073 log2FC and 0.0148 ± 0.0814 log2FC. Take “CTCGAGGATATCAAGATCTGGCCTCGGCCTTTTAAAAGGAACCTCTAGCTAGCCGACTCACTATAGGGATAATCGCCCTGAGCAAAGACC”: the values for the binding signal with pT7_6His-AlfaTag-HOXD13 and with pT7_6His-AlfaTag-ZIF268 were 2.5 ± 0.0673 log2FC and 0.098 ± 0.0706 log2FC, respectively. The like results for “CTCGAGGATATCAAGATCTGGCCTCGGCTTTTTACCTGGAACCTCTAGCTAGCCGACTCACTATAGGGATAATCGCCCTGAGCAAAGACC” were, in that order, -0.185 ± 0.138 log2FC and 0.019 ± 0.125 log2FC. On the same counts, the results for “CTCGAGGATATCAAGATCTGGCCTCGGCGTTTTAGGCGGAACCTCTAGCTAGCCGACTCACTATAGGGATAATCGCCCTGAGCAAAGACC” are -0.768 ± 0.146 log2FC and 0.0528 ± 0.123 log2FC. The like results for “CTCGAGGATATCAAGATCTGGCCTCGGCTCACTAAAAGGAACCTCTAGCTAGCCGACTCACTATAGGGATAATCGCCCTGAGCAAAGACC” were, in that order, 0.718 ± 0.11 log2FC and 0.00307 ± 0.107 log2FC.
